Source: PubChem BioAssay AID2578 (National Center for Advancing Translational Sciences (NCATS), 2010)
The source made the active and inactive calls. Calls come from the whole dose curve; as a rule, active = well fitted curve in the direction sought with a large enough effect; inactive = no such curve, though single readings can be large or run the other way.

molecular target: Alpha-galactosidase A (Homo sapiens) (UniProt P06280); test: qHTS Assay for Inhibitors and Activators of N370S glucocerebrosidase as a Potential Chaperone Treatment of Gaucher Disease: Alpha-Galactosidase Counterscreen; details: purified enzyme, 4-MU-alpha-Gal fluorescence, 20 min; series mostly up to 57.5 µM; activity change, negative = inhibition: at the top concentration
Sequence (P06280 whole entry, looked up): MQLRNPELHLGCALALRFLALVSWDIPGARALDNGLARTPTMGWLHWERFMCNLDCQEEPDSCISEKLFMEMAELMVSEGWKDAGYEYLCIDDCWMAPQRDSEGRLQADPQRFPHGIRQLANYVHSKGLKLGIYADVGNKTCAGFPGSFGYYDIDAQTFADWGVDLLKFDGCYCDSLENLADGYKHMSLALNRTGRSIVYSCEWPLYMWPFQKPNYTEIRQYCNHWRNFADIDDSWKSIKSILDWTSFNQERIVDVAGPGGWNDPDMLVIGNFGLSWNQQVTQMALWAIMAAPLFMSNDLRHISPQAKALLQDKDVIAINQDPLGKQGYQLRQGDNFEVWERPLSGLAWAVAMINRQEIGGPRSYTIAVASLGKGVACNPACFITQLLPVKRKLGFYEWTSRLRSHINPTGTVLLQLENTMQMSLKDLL
From the text: NIH Chemical Genomics Center [NCGC] NIH Molecular Libraries Probe Production Centers Network [MLPCN] MLPCN Grant: MH086442-01 Assay Submitter (PI): Wei Zheng Glucocerebrosidase (GC) catalyzes the hydrolysis of beta-glucocerebroside to glucose and ceramide in lysosomes. Mutations in the glucocerebrosidase gene result in Gaucher disease, an autosomal recessive lysosomal storage disorder. Many of the mutations encountered in patients with Gaucher disease are missense alterations that may cause misfolding, decreased stability and/or mistrafficking of this lysosomal protein. […] These inhibitors include iminosugar analogs and three non-iminosugar inhibitors identified from a previous HTS of 62,000 compounds with the wild type recombinant enzyme. However, the enhancement of enzyme activity by the chaperone action of an enzyme inhibitor must be balanced against the direct inhibition of the enzyme. An enzyme activator could also function as a chaperone by binding to the enzyme and helping to correct its misfolding and mistrafficking. While activators for GC have not yet been identified, they may have better therapeutic potential than inhibitors. Therefore the discovery and development of chemical activators may provide a new strategy for the chaperone therapy. To characterize compound selectivity, selected hits from the primary screen were screened against purified alpha-galactosidase, a related sugar hydrolase. Alpha-galactosidase is a homodimeric glycoprotein that hydrolyzes the terminal alpha-galactosyl moieties from glycolipids and glycoproteins.
NCGC Assay Protocol Summary: This is a fluorogenic enzyme assay with 4-Methylumbelliferyl alpha-D-galactopyranoside as the substrate and human […] as the enzyme preparation. Upon the hydrolysis of this fluorogenic substrate, the resulting product, […]. 4-Methyllumbelliferone, can be excited at 365 nm and emits at 440 nm. This fluorescence which can be detected by a standard fluorescence plate reader. Data were normalized to the controls for basal activity (without enzyme) and 100% activity (with enzyme). In the AC50 values were determined from concentration-response data modeled with the standard Hill equation. Assay buffer: 50 mM citric acid (titrated with potassium phosphate to pH 4.5), 0.005% Tween-20, pH 4.5. (pH 4.5 is an optimal condition for this enzyme assay) 1536-well assay protocol for the human alpha-galactosidase: (1) Add 2 ul/well of enzyme (12 nM final) (2) Add 23 nL compounds in DMSO solution. The final titration was 0.7 nM to 77 uM. (3) Add 1 ul of substrate ([…]) (4) Incubate at room temperature for 20 min. (5) Add 2 ul stop solution (1M NaOH and 1M Glycine mixture, pH 10) (6) Detect the assay plate in a ViewLux plate reader (PerkinElmer) with Ex=365 nm and Em=440nm. Keywords: MLSMR, MLPCN, NIH Roadmap, qHTS, NCGC, : Alpha-galactosidase, Fabry Disease, pharmacological chaperone, chaperone therapy

SMILES	activity change, negative = inhibition
O=S(=O)(c1ccc(Cl)cc1)N1CCN(c2nc(-c3ccc(Cl)cc3)nc3ccccc23)CC1	-12.3% (inactive)
COc1ccc(S(=O)(=O)N2CCN(c3nc(-c4cccs4)nc4ccccc34)CC2)cc1	-17.2% (inactive)
O=S(=O)(c1ccc(F)cc1)N1CCN(c2nc(-c3ccc(F)cc3)nc3cc(Cl)ccc23)CC1	-8.46% (inactive)
O=S(=O)(c1ccc(C(F)(F)F)cc1)N1CCN(c2nc(-c3cccs3)nc3ccccc23)CC1	-9.68% (inactive)
O=S(=O)(c1ccc2c(c1)OCCO2)N1CCN(c2nc(-c3cccs3)nc3ccccc23)CC1	-4.11% (inactive)
O=S(=O)(c1ccccc1C(F)(F)F)N1CCN(c2nc(-c3ccccc3)nc3ccccc23)CC1	-8.09% (inactive)
O=[N+]([O-])c1ccc(S(=O)(=O)N2CCN(c3nc(-c4cccs4)nc4ccccc34)CC2)cc1	-5.18% (inactive)
O=[N+]([O-])c1cccc(S(=O)(=O)N2CCN(c3nc(-c4ccccc4)nc4ccccc34)CC2)c1	-5.88% (inactive)
O=S(=O)(c1ccccc1)N1CCN(c2nc(-c3ccc(F)cc3)nc3cc(Cl)ccc23)CC1	-1.96% (inactive)
O=S(=O)(c1ccc(Cl)cc1)N1CCN(c2nc(-c3ccccc3)nc3ccccc23)CC1	-12.8% (inactive)
O=S(=O)(c1cccc(C(F)(F)F)c1)N1CCN(c2nc(-c3ccccc3)nc3ccccc23)CC1	-10.1% (inactive)
O=S(=O)(c1ccc(F)cc1)N1CCN(c2nc(-c3cccs3)nc3cc(Cl)ccc23)CC1	-15.3% (inactive)
CCOC(=O)c1ccc(S(=O)(=O)N2CCN(c3nc(-c4cccs4)nc4ccccc34)CC2)cc1	-9.25% (inactive)
COc1ccc(S(=O)(=O)N2CCN(c3nc(-c4ccccc4)nc4ccccc34)CC2)cc1	-3.17% (inactive)
O=S(=O)(c1ccc(F)cc1)N1CCN(c2nc(-c3ccccc3)nc3ccccc23)CC1	-9.18% (inactive)
O=S(=O)(c1ccc(Cl)cc1)N1CCN(c2nc(-c3ccc(F)cc3)nc3cc(Cl)ccc23)CC1	-2.54% (inactive)
O=S(=O)(c1ccc(F)cc1)N1CCN(c2nc(-c3cccc(Br)c3)nc3ccccc23)CC1	-5.82% (inactive)
N#Cc1ccccc1S(=O)(=O)N1CCN(c2nc(-c3ccccc3)nc3ccccc23)CC1	-13.5% (inactive)
O=S(=O)(c1cccc(C(F)(F)F)c1)N1CCN(c2nc(-c3cccs3)nc3cc(Cl)ccc23)CC1	-16.1% (inactive)
S=C(NCCCc1cnc[nH]1)NCCCN(Cc1ccc(Cl)c(Cl)c1)c1ccc(Br)cn1	-6.2% (inactive)
Cc1ccc(S(=O)(=O)N2CCN(c3nc(-c4ccc(F)cc4)nc4cc(Cl)ccc34)CC2)cc1	-11.1% (inactive)
O=S(=O)(c1ccccc1Br)N1CCN(c2nc(-c3ccccc3)nc3ccccc23)CC1	-29.7% (inactive)
O=S(=O)(c1ccc2ccccc2c1)N1CCN(c2nc(-c3ccccc3)nc3ccccc23)CC1	-6.14% (inactive)
O=S(=O)(c1cccc(C(F)(F)F)c1)N1CCN(c2nc(-c3cccs3)nc3ccccc23)CC1	-4.24% (inactive)
O=[N+]([O-])c1ccc(S(=O)(=O)N2CCN(c3nc(-c4ccccc4)nc4ccccc34)CC2)cc1	-5.35% (inactive)
Cc1ccc(-c2nc(N3CCN(S(=O)(=O)c4ccc(F)cc4)CC3)c3ccc(Cl)cc3n2)cc1	-10.4% (inactive)
O=S(=O)(c1ccccc1Cl)N1CCN(c2nc(-c3ccccc3)nc3ccccc23)CC1	-14.7% (inactive)
CC(C)(C)c1ccc(S(=O)(=O)N2CCN(c3nc(-c4ccccc4)nc4ccccc34)CC2)cc1	-7.91% (inactive)
CCOc1ccc(S(=O)(=O)N2CCN(c3nc(-c4ccccc4)nc4ccccc34)CC2)cc1OCC	-8.78% (inactive)
O=S(=O)(c1ccc(F)cc1)N1CCN(c2nc(-c3ccccc3)nc3cc(Cl)ccc23)CC1	-14% (inactive)
